Among the data in PubChem BioAssay (NCATS) are outcome values, retold here.

Molecules are shown by their SMILES. Inconclusive results are not listed. Active and inactive are the calls of the source. Calls follow the shape of the dose curve; as a rule, active = well fitted cell-killing curve with a large enough effect; inconclusive = small, poorly fitted or top-dose-only effect; inactive = flat fitted curve, though single readings scatter.

The assay is described as follows: Cell Viability - LYMP2-026 (AID 989).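 Also: cells exposed to compound for 24 h at 37 °C; nearly all actives have a fitted effect of over 50% in size.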 The settings on record: LYMP2-026 lymphoblastoid cell viability, qHTS; series mostly up to 92.2 µM. The text has this: NIH Chemical Genomics Center [NCGC]
NIH Molecular Libraries Screening Centers Network [MLSCN]
National Institutes of Environmental Health Sciences [NIEHS]
National Toxicology Program [NTP]
We have developed a 1536-well cell-based assay for quantitative high throughput screening (qHTS) against a number of cell lines to determine in vitro cytotoxicity of small molecules. This particular assay uses a human lymphoblastoid cell line (LYMP2-026) purchased from Coriell Institute for Medical Research.
NCGC Assay Protocol Summary:
The CellTiter-Glo luminescent cell viability assay (Promega) is a homogeneous method to measure the number of viable cells in culture. The end point readout of this assay is based on quantitation of intracellular ATP, an indicator of metabolic activity, using the luciferase reaction. Luciferase catalyzes the oxidation of beetle Luciferin to oxyluciferin and light in the presence of ATP. The luminescent signal is proportional to amount of ATP present.
Using the CellTiter-Glo luminescent cell viability assay, the amount of cellular ATP was measured in the lymphoblastoid cell line with complete culture medium following compound treatment for 24 hours. The assay was performed in opaque white Kalypsys 1536-well plates. In the screen, tetraoctylammonium bromide was used as positive control. Library compounds were measured for their ability to cause acute toxicity in the cell line, as reflected by a decrease in intracellular ATP levels, in a concentration-dependent manner. […] AC50 values were determined from concentration-response data modeled with the standard Hill equation.
qHTS protocol for CellTiter Glo lymphoblastoid cellular assay
[Step] [Parameter] [Value] [Description]
1. Reagent; 5 uL; 2500 lymphoblastoid cells/well
2. Time; 5 hr; 37 C incubation
4. Controls; 23 nL; Tetraoctylammonium bromide 6.4pM to 92 uM
5. Time; 24 hr; 37 C incubation
6. Reagent; 5 uL; CellTiter Glo reagent
7. Time; 30 min; Room Temperature
8. Detection; Luminescence; Viewlux plate reader
Keywords: cell viability, cytotoxicity, lymphoblastoid cell line, luminescence, NTPHTS, NTPHTS_NCGC, NIEHS, DSSTox, MLSMR, MLSCN, NIH Roadmap, qHTS, NCGC
On the technique in general: qHTS replaces the single test concentration by a dilution series.
On to `CC(=O)Nc1cccc(O)c1`, for which the compound was called inactive.

As for `O=C(c1ccccc1)C(O)c1ccccc1` (configuration not stated), the call was inactive.

As to `CCCC(O)C(CC)CO` (configuration not stated), the compound was classed as inactive.

For the compound `O=C1c2cccc(O)c2C(=O)c2c(O)cccc21`, the result was inactive.

`O=C(O)CCCCC1CCSS1` (configuration not stated): the compound was called inactive.

On to `CCCCCC(N)=O`, for which the result was inactive.

With `CC(=O)Nc1ccc(C(=O)O)cc1`, the result was inactive.

Consider `CC(=O)NS(=O)(=O)c1ccc(N)cc1`, for which the outcome was inactive.

As to `CCN(CC)C(=O)c1cccc(C)c1`, the outcome was inactive.

For the compound `CC(=O)Nc1ccccc1`, the compound was classed as inactive.

Consider `CCCCCCCC(=O)OCC(COC(=O)CCCCCCC)OC(=O)CCCCCCC`, for which the outcome was inactive.

Consider `Cc1cc(=O)[nH]c(=S)[nH]1`, for which the compound was classed as inactive.

For the compound `O=C1C(c2[nH]c3ccccc3c2O)=Nc2ccccc21`, the outcome was inactive.

On to `FC(F)(F)C(Cl)Br` (configuration not stated), for which the compound was called inactive.

As to `Cc1c(N(C)C)c(=O)n(-c2ccccc2)n1C`, the result was inactive.

Consider `Cc1cc(C)nc(NS(=O)(=O)c2ccc(N)cc2)n1`, for which the compound was called inactive.

In the case of `C=CCNC(N)=S`, the outcome was inactive.

For `COc1ccc(O)cc1`, the outcome was inactive.

Take `CCCCOC(=O)c1ccc(N)cc1`: the compound was classed as inactive.

For `CC(=O)OCC(COC(C)=O)OC(C)=O`, the call was inactive.

`Nc1ccc(S(=O)(=O)c2ccc(N)cc2)cc1`: the result was inactive.

On to `CC1CC(OC(=O)c2ccccc2O)CC(C)(C)C1` (configuration not stated), for which the result was inactive.
